Measured values from PubChem BioAssay (NCATS).
Inconclusive results are not listed. Entries that show only a call come without a potency. Unmarked numbers belong to inactive results. Activity calls are given as the source filed them. Calls follow the shape of the dose curve; as a rule, active = well fitted curve in the direction sought with a large enough effect; inconclusive = small, poorly fitted or top-dose-only effect, or another doubt; inactive = no such curve, though single readings can be large; an effect the other way counts as inactive or inconclusive.

Experiments:
[1] = target: Rap guanine nucleotide exchange factor 3 (Homo sapiens) (UniProt O95398); experiment: Confirmatory qHTS for antagonist of cAMP-regulated guanine nucleotide exchange factor 3 (EPAC1) (AID 1645880); conditions: EPAC1 Rap1B-BODIPY-GDP exchange, fluorescence; activity, negative = inhibition: at 115 µM (top of the series); also: nearly all actives have a fitted effect of over 55% in size; also: potency is read from the fitted curve at half-maximal effect
Chain of Rap guanine nucleotide exchange factor 3 (Homo sapiens) (O95398 whole entry, looked up): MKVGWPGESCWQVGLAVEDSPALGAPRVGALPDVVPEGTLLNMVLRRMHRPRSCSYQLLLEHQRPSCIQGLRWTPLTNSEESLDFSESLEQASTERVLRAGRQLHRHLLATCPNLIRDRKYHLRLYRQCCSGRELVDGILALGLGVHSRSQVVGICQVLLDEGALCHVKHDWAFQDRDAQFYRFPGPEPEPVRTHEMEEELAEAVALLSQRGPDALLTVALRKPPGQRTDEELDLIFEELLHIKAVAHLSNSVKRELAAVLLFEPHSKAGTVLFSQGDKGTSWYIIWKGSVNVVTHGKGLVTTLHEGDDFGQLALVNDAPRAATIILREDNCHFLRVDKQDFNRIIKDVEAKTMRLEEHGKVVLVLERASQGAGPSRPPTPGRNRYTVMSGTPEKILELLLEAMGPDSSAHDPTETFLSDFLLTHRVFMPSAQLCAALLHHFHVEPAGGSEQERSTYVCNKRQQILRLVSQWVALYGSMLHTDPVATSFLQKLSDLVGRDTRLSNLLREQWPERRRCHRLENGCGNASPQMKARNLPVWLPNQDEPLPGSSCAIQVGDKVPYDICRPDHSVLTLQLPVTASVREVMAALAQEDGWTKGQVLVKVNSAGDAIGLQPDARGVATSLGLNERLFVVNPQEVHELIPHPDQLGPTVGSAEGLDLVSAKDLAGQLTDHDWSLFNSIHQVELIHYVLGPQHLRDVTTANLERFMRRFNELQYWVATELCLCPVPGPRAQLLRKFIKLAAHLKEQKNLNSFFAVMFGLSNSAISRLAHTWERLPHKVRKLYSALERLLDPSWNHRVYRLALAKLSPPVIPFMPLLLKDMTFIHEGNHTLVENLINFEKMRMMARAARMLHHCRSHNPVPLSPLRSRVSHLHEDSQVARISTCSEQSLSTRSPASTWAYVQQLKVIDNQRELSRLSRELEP
Method in brief: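 Nucleotide exchange uses 100 nM EPAC1, 250 nM RAP1B-BODIPY-GDP and 50 uM GDP, with compounds in a concentration-titration series. After 5 min at room temperature, fluorescence (480 nm ex/540 nm em) is read every 5 min for 30 min. Data are normalized to control ATA and DMSO.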

[2] = target: Rap guanine nucleotide exchange factor 3 (Homo sapiens) (UniProt O95398); experiment: Confirmatory qHTS for agonist of cAMP-regulated guanine nucleotide exchange factor 3 (EPAC1) (AID 1645881); also: nearly all actives have a fitted effect of over 75% in size; also: potency is read from the fitted curve at half-maximal effect;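 as to activation: EPAC1 catalysed release of BODIPY-GDP from Rap1B seen as fluorescence loss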
[3] = target: Rap guanine nucleotide exchange factor 4 (Homo sapiens) (UniProt Q8WZA2); experiment: Confirmatory qHTS for agonist of cAMP-regulated guanine nucleotide exchange factor 4 (EPAC2) (AID 1645884);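 also: nucleotide exchange releases bodipy-GDP from Rap1 and this lowers its fluorescence; nearly all actives have a fitted effect of over 65% in size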; also: potency is read from the fitted curve at half-maximal effect
Chain of Rap guanine nucleotide exchange factor 4 (Homo sapiens) (Q8WZA2 whole entry, looked up): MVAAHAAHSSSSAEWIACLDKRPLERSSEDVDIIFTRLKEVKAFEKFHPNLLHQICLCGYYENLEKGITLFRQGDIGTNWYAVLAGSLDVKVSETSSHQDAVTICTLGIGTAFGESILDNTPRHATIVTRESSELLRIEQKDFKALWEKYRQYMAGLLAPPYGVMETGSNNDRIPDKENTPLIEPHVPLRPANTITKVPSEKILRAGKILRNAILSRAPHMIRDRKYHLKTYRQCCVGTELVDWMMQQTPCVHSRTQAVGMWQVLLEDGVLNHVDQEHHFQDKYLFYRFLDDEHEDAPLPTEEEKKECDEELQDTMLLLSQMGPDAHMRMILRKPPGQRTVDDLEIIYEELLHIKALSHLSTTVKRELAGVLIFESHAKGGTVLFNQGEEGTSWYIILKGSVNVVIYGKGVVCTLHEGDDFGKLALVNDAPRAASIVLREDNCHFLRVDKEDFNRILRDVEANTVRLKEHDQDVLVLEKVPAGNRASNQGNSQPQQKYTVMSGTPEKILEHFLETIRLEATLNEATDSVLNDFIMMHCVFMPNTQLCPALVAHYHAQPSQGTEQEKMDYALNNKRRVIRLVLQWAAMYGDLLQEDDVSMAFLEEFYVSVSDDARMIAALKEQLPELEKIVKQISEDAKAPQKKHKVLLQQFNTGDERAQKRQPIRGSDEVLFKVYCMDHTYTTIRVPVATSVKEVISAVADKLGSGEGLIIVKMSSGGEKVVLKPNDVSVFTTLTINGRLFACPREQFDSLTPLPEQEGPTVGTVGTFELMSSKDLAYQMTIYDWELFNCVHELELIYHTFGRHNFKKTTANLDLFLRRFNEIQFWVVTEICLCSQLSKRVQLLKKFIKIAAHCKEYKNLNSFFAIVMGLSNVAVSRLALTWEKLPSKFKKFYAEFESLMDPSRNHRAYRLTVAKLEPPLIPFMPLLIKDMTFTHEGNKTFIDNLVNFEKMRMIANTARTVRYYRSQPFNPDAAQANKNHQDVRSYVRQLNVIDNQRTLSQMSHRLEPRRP

[4] = target: Rap guanine nucleotide exchange factor 3 (Homo sapiens) (UniProt O95398); experiment: Counterscreen qHTS for antagonist of cAMP-regulated guanine nucleotide exchange factor 3 (EPAC1) (AID 1645888);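 also: fluorescence loss as bound BODIPY-GDP is released from Rap1B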
Method in brief: (§1)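 Rap1B-BODIPY-GDP 250 nM + GDP 50 uM; cpds 7-pt, final 9.74 nM–152 uM (activator mode) or from 7.32 nM upwards (inhibitor mode); RT; FI 480/540 nm at 5 and 30 min, then ± cAMP, reread.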

[5] = target: Rap guanine nucleotide exchange factor 3 (Homo sapiens) (UniProt O95398); experiment: Counterscreen qHTS for agonist of cAMP-regulated guanine nucleotide exchange factor 3 (EPAC1) (AID 1645889); also: nearly all actives have a fitted effect of over 40% in size; also: potency is read from the fitted curve at half-maximal effect
Method in brief: as §1

Row | Compound | Potency [1] | Potency [2] | Potency [3] | Potency [4] | Potency [5] | activation [3] | activity change, negative = inhibition [4] | activation [5]
1 | COc1ccccc1C(=O)Nc1ccccc1C(=O)N1C(C)CCCC1C (stereo not given) | inactive | inactive | inactive | inactive | inactive | – | – | –
2 | O=C1c2cccc3cccc(c23)N1Cc1cccc(F)c1 | inactive | inactive | – | – | – | 7.33% [at 17.1 µM, percent relative to cAMP agonist control] | -7.63% [at 30.8 µM] | 26.6% [at 30.8 µM]
3 | CN1/C(=C\C=C(/C#N)C(=O)Nc2ccc(Cl)cc2)C(C)(C)c2ccccc21 | inactive | 100 µM (active) | 100 µM (active) | inactive | inactive | – | – | –
4 | O=C(O)c1ccccc1N=N/C(=N/Nc1cc(S(=O)(=O)O)ccc1O)c1ccccc1 | 44.7 µM (active) | inactive | – | – | – | -5.11% [at 17.1 µM, percent relative to cAMP agonist control] | -3.19% [at 30.8 µM] | -1.6% [at 30.8 µM]
5 | Cc1ccc(S(=O)(=O)NCc2ccccc2)cc1C(=O)N1CCCC(C(F)(F)F)C1 (stereo not given) | inactive | inactive | inactive | inactive | inactive | – | – | –
6 | Cc1ccc(C)c(Cn2cnc3ccccc3c2=O)c1 | inactive | inactive | inactive | inactive | inactive | – | – | –
7 | CC(=O)NC(c1cccc(F)c1)c1nc(-c2cccs2)cs1 (stereo not given) | inactive | inactive | inactive | inactive | inactive | – | – | –
8 | CCOc1ccc(C(=O)Nc2c(C(=O)Nc3ccccc3F)oc3ccccc23)cc1OCC | inactive | inactive | inactive | inactive | inactive | – | – | –
9 | COc1ccc(/C=C2\SC(=S)NC2=O)cc1OS(=O)(=O)c1ccc(NC(C)=O)cc1 | 37.9 µM (active) | inactive | inactive | inactive | inactive | – | – | –
10 | O=C(C1CC1)N1c2ccccc2Sc2ccccc21 | inactive | inactive | inactive | inactive | inactive | – | – | –
11 | CC1CCN(c2oc(-c3ccccc3F)nc2C#N)CC1 | inactive | inactive | inactive | inactive | inactive | – | – | –
12 | COc1ccc(OC)c(C(C[N+](=O)[O-])c2c(C)cc3ccccn23)c1 (stereo not given) | inactive | inactive | inactive | inactive | inactive | – | – | –
13 | CNc1ccc(-c2nc(-c3ccco3)no2)cc1[N+](=O)[O-] | inactive | inactive | inactive | inactive | inactive | – | – | –
14 | CCCCCN(C(=O)CCC(=O)OCC(=O)N1CCC(C)CC1)c1c(N)n(CCCC)c(=O)[nH]c1=O | inactive | inactive | inactive | inactive | inactive | – | – | –
15 | O=S(=O)(c1ccc(Cl)cc1Br)N1CCCCC1 | inactive | inactive | – | – | – | 12.1% [at 17.1 µM, percent relative to cAMP agonist control] | -6.37% [at 30.8 µM] | 10.6% [at 30.8 µM]
16 | Cc1cc(C)c2sc(N(CCCN(C)C)C(=O)c3ccc(S(=O)(=O)N(C)C4CCCCC4)cc3)nc2c1 | inactive | inactive | inactive | inactive | inactive | – | – | –
17 | CC(=O)Nc1scc(-c2ccccc2)[n+]1-c1ccc(C)cc1 | inactive | inactive | – | – | – | 11.2% [at 17.1 µM, percent relative to cAMP agonist control] | -4.14% [at 30.8 µM] | 4.92% [at 30.8 µM]
18 | CC(C)(C(=O)N1CCC1(C)C(=O)NS(=O)(=O)c1cccc(Cl)c1)c1ccccc1 (stereo not given) | 75.7 µM (active) | inactive | inactive | inactive | inactive | – | – | –
19 | CCCS(=O)(=O)NC(=O)C1(C)CCN(C(=O)c2cccc(OC(F)(F)F)c2)C1 (stereo not given) | inactive | inactive | inactive | inactive | inactive | – | – | –
20 | Cc1cc2ccccc2cc1C(=O)c1ccccc1 | inactive | inactive | – | – | – | 3.89% [at 17.1 µM, percent relative to cAMP agonist control] | -19.3% [at 30.8 µM] | 5.51% [at 30.8 µM]
21 | Cc1cc(C(=O)c2ccc3ccccc3c2)c(C)o1 | inactive | inactive | inactive | inactive | inactive | – | – | –
22 | O=C(c1ccccc1)C(c1ccccc1)c1ccccc1 | inactive | inactive | – | – | – | 0.697% [at 17.1 µM, percent relative to cAMP agonist control] | 2.63% [at 30.8 µM] | 12.8% [at 30.8 µM]
23 | O=C(Cc1ccccc1)Nn1c(O)c(/C=C2\C=Nc3ccccc32)sc1=S | inactive | 112 µM (active) | 100 µM (active) | inactive | 39.8 µM (active) | – | – | –
24 | COc1ccc(/C=C2/SC(=S)N(NS(=O)(=O)c3ccc(C)cc3)C2=O)cc1 | 47.8 µM (active) | inactive | inactive | inactive | inactive | – | – | –
25 | COc1ccc(-n2nnnc2C(c2ccccc2OC(F)(F)F)N2CCN(C/C=C/c3ccccc3)CC2)cc1 (stereo not given) | inactive | inactive | inactive | inactive | inactive | – | – | –
